Data taken from PubChem BioAssay AID1159580 (chemical genetic matrix, 2015).
Several values for one entry are separate records, joined by “and”; a condition that tells them apart may be missing. Equal entries are not always repeated. Screen size: about 5,500 compounds; about 2,000 (36%) were called active. Not shown: some 18% with an inconclusive outcome. The list shows a part of the results. Values without a mark were called inactive. No stated cut-off is given here; in the data, active means normalized growth mostly below about 0.91 (no sharp cut-off); inconclusive means no clear call, values can overlap the other calls; inactive means mostly above about 0.92.

Test: chemical genetic growth profiling, strain panel (AID 1159580);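 further: tested at 20 µM; growth read once vehicle control cultures reached saturation at 30 °C; 1 = growth at the plate median or of vehicle wells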
Conditions: S. cerevisiae deletion strains, growth OD

O=[N+]([O-])c1cc([As](=O)(O)O)ccc1O
normalized growth (locus YAL013W, strain DEP1, stronger effect = lower value): 0.987 | normalized growth (locus YAL021C, strain ccr4, stronger effect = lower value): 0.965 | normalized growth (locus YAL026C, strain drs2, stronger effect = lower value): 0.975 | normalized growth (locus YAL030W, strain snc1, stronger effect = lower value): 0.971 | normalized growth (locus YBL061C, strain skt5, stronger effect = lower value): 0.979 | normalized growth (locus YBR009C, strain hhf1, stronger effect = lower value): 0.975 | normalized growth (locus YBR021W, strain FUR4, stronger effect = lower value): 1.01 | normalized growth (locus YBR023C, strain chs3, stronger effect = lower value): 0.986 | normalized growth (locus YBR171W, strain sec66, stronger effect = lower value): 0.946 | normalized growth (locus YBR229C, strain ROT2, stronger effect = lower value): 1 | normalized growth (locus YBR231C, strain swc5, stronger effect = lower value): 0.946 | normalized growth (locus YBR279W, strain paf1, stronger effect = lower value): 0.963 | normalized growth (locus YCL011C, strain gbp2, stronger effect = lower value): 0.991 | normalized growth (locus YCL016C, strain dcc1, stronger effect = lower value): 0.99 | normalized growth (locus YCL029C, strain bik1, stronger effect = lower value): 0.914 | normalized growth (locus YCL069W, strain vba3, stronger effect = lower value): 0.967 | normalized growth (locus YCR088W, strain abp1, stronger effect = lower value): 0.975 | normalized growth (locus YDL005C, strain med2, stronger effect = lower value): 0.972 | normalized growth (locus YDL035C, strain GPR1, stronger effect = lower value): 1 | normalized growth (locus YDL040C, strain nat1, stronger effect = lower value): 0.958 | normalized growth (locus YDL074C, strain BRE1, stronger effect = lower value): 0.977 | normalized growth (locus YDL101C, strain DUN1, stronger effect = lower value): 1 | normalized growth (locus YDL134C, strain PPH21, stronger effect = lower value): 0.989 | normalized growth (locus YDL185W, strain tfp1, stronger effect = lower value): 0.978 | normalized growth (locus YDL192W, strain arf1, stronger effect = lower value): 0.214 (active) | normalized growth (locus YDR001C, strain nth1, stronger effect = lower value): 0.967 | normalized growth (locus YDR069C, strain doa4, stronger effect = lower value): 0.945 | normalized growth (locus YDR101C, strain arx1, stronger effect = lower value): 0.759 (active) | normalized growth (locus YDR137W, strain rgp1, stronger effect = lower value): 0.984 | normalized growth (locus YDR150W, strain NUM1, stronger effect = lower value): 0.987 | normalized growth (locus YDR159W, strain sac3, stronger effect = lower value): 0.978 | normalized growth (locus YDR162C, strain NBP2, stronger effect = lower value): 0.962 | normalized growth (locus YDR195W, strain ref2): 0.898 | normalized growth (locus YDR297W, strain sur2, stronger effect = lower value): 0.971 | normalized growth (locus YDR318W, strain mcm21, stronger effect = lower value): 0.0896 (active) | normalized growth (locus YDR334W, strain swr1, stronger effect = lower value): 0.958 | normalized growth (locus YDR335W, strain msn5, stronger effect = lower value): 0.972 | normalized growth (locus YDR388W, stronger effect = lower value): 0.112 (active) | normalized growth (locus YDR392W, strain spt3, stronger effect = lower value): 0.989 | normalized growth (locus YDR502C, strain sam2, stronger effect = lower value): 0.247 (active) | normalized growth (locus YEL003W, strain gim4, stronger effect = lower value): 0.963 | normalized growth (locus YEL037C, strain rad23, stronger effect = lower value): 0.953 | normalized growth (locus YEL061C, strain CIN8 (second series), stronger effect = lower value): 0.971 | normalized growth (locus YEL061C, strain CIN8, stronger effect = lower value): 0.993 | normalized growth (locus YER015W, strain faa2, stronger effect = lower value): 0.958 | normalized growth (locus YER016W, strain bim1, stronger effect = lower value): 0.997 | normalized growth (locus YER110C, stronger effect = lower value): 0.566 (active) | normalized growth (locus YER111C, strain swi4, stronger effect = lower value): 0.949 | normalized growth (locus YER155C, strain BEM2 (second series), stronger effect = lower value): 0.953 | normalized growth (locus YER155C, strain BEM2, stronger effect = lower value): 0.998 | normalized growth (locus YER167W, strain BCK2, stronger effect = lower value): 1.02 | normalized growth (locus YFR010W, strain ubp6, stronger effect = lower value): 0.949 | normalized growth (locus YGL078C, strain dbp3, stronger effect = lower value): 0.406 (active) | normalized growth (locus YGL086W, strain mad1, stronger effect = lower value): 0.0902 (active) | normalized growth (locus YGL167C, strain pmr1, stronger effect = lower value): 0.971 | normalized growth (locus YGL173C, strain kem1, stronger effect = lower value): 0.964 | normalized growth (locus YGL227W, strain vid30, stronger effect = lower value): 0.964 | normalized growth (locus YGL240W, strain doc1, stronger effect = lower value): 0.946 | normalized growth (locus YGL248W, strain PDE1, stronger effect = lower value): 0.992 | normalized growth (locus YGL253W, strain hxk2, stronger effect = lower value): 0.963 | normalized growth (locus YGR078C, strain PAC10, stronger effect = lower value): 0.958 | normalized growth (locus YGR135W, strain pre9, stronger effect = lower value): 0.089 (active) | normalized growth (locus YGR229C, strain SMI1, stronger effect = lower value): 0.981 | normalized growth (locus YGR252W, strain gcn5, stronger effect = lower value): 0.255 (active) | normalized growth (locus YHR013C, strain ard1, stronger effect = lower value): 0.986 | normalized growth (locus YHR027C, strain rpn1, stronger effect = lower value): 0.972 | normalized growth (locus YHR030C, strain SLT2, stronger effect = lower value): 0.998 and 1.06 | normalized growth (locus YHR079C, strain IRE1 (second series), stronger effect = lower value): 0.791 (active) | normalized growth (locus YHR079C, strain IRE1, stronger effect = lower value): 1.09 | normalized growth (locus YHR094C, strain hxt1, stronger effect = lower value): 0.25 (active) | normalized growth (locus YHR129C, strain ARP1, stronger effect = lower value): 0.999 | normalized growth (locus YHR142W, strain chs7, stronger effect = lower value): 0.968 | normalized growth (locus YHR200W, strain rpn10, stronger effect = lower value): 0.26 (active) | normalized growth (locus YIL066C, strain RNR3, stronger effect = lower value): 1.04 | normalized growth (locus YIL073C, strain SPO22, stronger effect = lower value): 1.06 | normalized growth (locus YIL125W, strain kgd1, stronger effect = lower value): 0.521 (active) | normalized growth (locus YIR030C, strain dcg1, stronger effect = lower value): 0.629 (active) | normalized growth (locus YJL092W, strain hpr5, stronger effect = lower value): 0.969 | normalized growth (locus YJL095W, strain BCK1 (second series), stronger effect = lower value): 0.966 | normalized growth (locus YJL095W, strain BCK1, stronger effect = lower value): 0.999 and 1.02 | normalized growth (locus YJL115W, strain asf1, stronger effect = lower value): 0.962 | normalized growth (locus YJL129C, strain trk1, stronger effect = lower value): 0.936 | normalized growth (locus YJL134W, strain LCB3, stronger effect = lower value): 0.991 | normalized growth (locus YJL154C, strain vps35, stronger effect = lower value): 0.945 | normalized growth (locus YJL164C, strain tpk1, stronger effect = lower value): 1 | normalized growth (locus YJL166W, strain qcr8, stronger effect = lower value): 0.977 | normalized growth (locus YJL168C, strain set2, stronger effect = lower value): 0.453 (active) | normalized growth (locus YJL187C, strain SWE1 (second series), stronger effect = lower value): 1 | normalized growth (locus YJL187C, strain SWE1, stronger effect = lower value): 0.964 | normalized growth (locus YJR043C, strain POL32, stronger effect = lower value): 1.02 | normalized growth (locus YJR066W, strain TOR1, stronger effect = lower value): 0.989
